Screen size: about 5,500 compounds; about 2,000 (36%) were called active. Roughly 18% stayed inconclusive and do not appear here. No stated cut-off is given here; in the data, active means normalized growth mostly below about 0.91 (no sharp cut-off); inconclusive means no clear call, values can overlap the other calls; inactive means mostly above about 0.92. The list shows a part of the results.
Assay: chemical genetic growth profiling, strain panel (AID 1159580);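 further: tested at 20 µM; growth read once vehicle control cultures reached saturation at 30 °C; 1 = growth at the plate median or of vehicle wells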
Conditions: S. cerevisiae deletion strains, growth OD

Measured: normalized growth

Nc1ccc(N2CCN(c3ccc(C(F)(F)F)cn3)CC2)nc1
active: locus YHR030C, strain SLT2, stronger effect = lower value 0.724
inactive: locus YAR019C, strain CDC15, stronger effect = lower value 0.974 | locus YBL105C, strain PKC1, stronger effect = lower value 0.984 | locus YBR135W, strain CKS1, stronger effect = lower value 0.969 | locus YBR136W, strain MEC1, stronger effect = lower value 0.983 | locus YBR160W, strain CDC28, stronger effect = lower value 0.964 | locus YDL017W, strain CDC7, stronger effect = lower value 0.98 | locus YDL028C, strain MPS1, stronger effect = lower value 0.949 | locus YDL101C, strain DUN1, stronger effect = lower value 0.987 | locus YDL108W, strain KIN28, stronger effect = lower value 0.966 | locus YDL132W, strain cdc53, stronger effect = lower value 0.992 | locus YDL214C, strain PRR2, stronger effect = lower value 0.927 | locus YDR052C, strain DBF4, stronger effect = lower value 0.988 | locus YDR054C, strain cdc34, stronger effect = lower value 0.994 | locus YDR226W, strain ADK1, stronger effect = lower value 0.975 | locus YDR477W, strain SNF1, stronger effect = lower value 0.862 | locus YER123W, strain YCK3, stronger effect = lower value 0.879 | locus YER133W, strain GLC7, stronger effect = lower value 0.916 | locus YFL009W, strain cdc4, stronger effect = lower value 0.968 | locus YFL029C, strain CAK1, stronger effect = lower value 0.971 | locus YFR003C, strain YPI1, stronger effect = lower value 0.981 | locus YFR019W, strain FAB1, stronger effect = lower value 0.862 | locus YFR028C, strain CDC14, stronger effect = lower value 0.982 | locus YGR040W, strain KSS1, stronger effect = lower value 0.865 | locus YGR052W, strain FMP48, stronger effect = lower value 0.968 | locus YGR092W, strain DBF2, stronger effect = lower value 0.722 | locus YHR079C, strain IRE1, stronger effect = lower value 0.948 | locus YHR082C, strain KSP1, stronger effect = lower value 0.966 | locus YHR205W, strain SCH9, stronger effect = lower value 0.986 | locus YIL147C, strain SLN1, stronger effect = lower value 0.973 | locus YJL095W, strain BCK1, stronger effect = lower value 0.809 | locus YJL128C, strain PBS2, stronger effect = lower value 1.02 | locus YJL157C, strain FAR1, stronger effect = lower value 0.921 | locus YJR016C, strain ILV3, stronger effect = lower value 0.976 | locus YJR066W, strain TOR1 (second series), stronger effect = lower value 0.775 | locus YJR066W, strain TOR1, stronger effect = lower value 0.879 | locus YKL048C, strain ELM1, stronger effect = lower value 1.03 | locus YKL067W, strain YNK1, stronger effect = lower value 0.91 | locus YKL101W, strain HSL1, stronger effect = lower value 0.98 | locus YKL193C, strain SDS22, stronger effect = lower value 0.983 | locus YKL203C, strain TOR2, stronger effect = lower value 0.976 | locus YLR113W, strain HOG1, stronger effect = lower value 0.991 | locus YLR133W, strain CKI1, stronger effect = lower value 0.96 | locus YLR403W, strain SFP1, stronger effect = lower value 0.9 | locus YML070W, strain DAK1, stronger effect = lower value 0.917 | locus YMR001C, strain CDC5, stronger effect = lower value 0.977 | locus YMR205C, strain PFK2 (second series), stronger effect = lower value 0.952 | locus YMR277W, strain FCP1, stronger effect = lower value 0.952 | locus YNL006W, strain LST8, stronger effect = lower value 0.967 | locus YNL020C, strain ARK1, stronger effect = lower value 0.95 | locus YNL161W, strain CBK1, stronger effect = lower value 0.991 | locus YNL183C, strain NPR1, stronger effect = lower value 1.01 | locus YNL207W, strain RIO2, stronger effect = lower value 0.959 | locus YNL222W, strain SSU72, stronger effect = lower value 0.956 | locus YNL307C, strain MCK1 (second series), stronger effect = lower value 0.916 | locus YOL078W, strain AVO1, stronger effect = lower value 0.982 | locus YOL136C, strain PFK27, stronger effect = lower value 0.928 | locus YOR061W, strain CKA2, stronger effect = lower value 0.943 | locus YOR119C, strain RIO1, stronger effect = lower value 0.923 | locus YOR231W, strain MKK1, stronger effect = lower value 0.904 | locus YOR329C, strain SCD5, stronger effect = lower value 0.986 | locus YPL031C, strain PHO85, stronger effect = lower value 0.876 | locus YPL153C, strain RAD53, stronger effect = lower value 0.835 | locus YPL204W, strain HRR25, stronger effect = lower value 0.828 | locus YPL209C, strain IPL1, stronger effect = lower value 0.991 | locus YPL256C, strain CLN2, stronger effect = lower value 0.983 | locus YPR025C, strain CCL1, stronger effect = lower value 0.981 | locus YPR106W, strain ISR1, stronger effect = lower value 1.01 | locus YPR111W, strain DBF20, stronger effect = lower value 1.02 | strain NNK1, stronger effect = lower value 0.984 | strain TSCII, stronger effect = lower value 0.97

From PubChem BioAssay AID1159580 (chemical genetic matrix, 2015)
